Data on 12 molecules can be found in the supplement of paper PMC6897291.

In the assay the test system is RIVA. As to the kind of experiment: growth inhibition by drug plus 177Lu-lilotomab satetraxetan (1 - RLU/untreated control) (fraction); higher = stronger inhibition. Conditions: 100 nM; time (day): 6; 177Lu-lilotomab satetraxetan 0.5 ug/ml. Put shortly:
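A radiolabelled anti-CD37 antibody conjugate (~600 MBq/mg) was applied for 18 h at 0.5 µg/ml to RIVA and 1 µg/ml to U-2932 cells, with untreated cells run alongside. All cells were washed and seeded at 3,000 cells/well onto library-printed plates at 10/100 nM (RIVA) or 10/1,000 nM (U-2932). Growth inhibition was based on RealTime-Glo luminescence compared with untreated no-drug wells. Daily reads began on day 3 after 1 h at 37°C, with each value being 1 − RLU/mean of the 48 such wells on that plate.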
As for `COc1ccc(S(=O)(=O)Nc2cccnc2Nc2ccc(O)cc2)cc1`, the “growth inhibition by drug plus 177Lu-lilotomab satetraxetan” value (from here on “growth inhibition”) stood at 0.5.

Consider `C[C@]12CCC(=O)C=C1CC[C@@H]1[C@@H]2[C@@H](O)C[C@@]2(C)[C@H]1CC[C@]2(O)C(=O)CO` [Hydrocortisone (Cortisol)], for which the “growth inhibition” value came to 0.347.

`COc1cc(OC2CCN(C)CC2)ccc1Nc1ncc2c(n1)n(C1CCCC1)c(=O)n2C`: the “growth inhibition” value stood at 0.479.

Take `Nc1nc(F)nc2c1ncn2[C@@H]1O[C@H](CO)[C@@H](O)[C@@H]1O` [Fludarabine (Fludara)]: the “growth inhibition” value is 0.585.

Consider `Nc1nc(Nc2ccc(S(N)(=O)=O)cc2)nn1C(=O)c1c(F)cccc1F`, for which the “growth inhibition” value is 0.599.

With `Nc1ncn([C@@H]2O[C@H](CO)[C@@H](O)[C@H]2O)c(=O)n1` [Azacitidine (Vidaza)], the “growth inhibition” value is 0.374.

On to `COc1cc2nccc(Oc3ccc(NC(=O)NC4CC4)c(Cl)c3)c2cc1C(N)=O` [E7080 (Lenvatinib)], for which the “growth inhibition” value was 0.461.

As to `Nc1ccn([C@@H]2O[C@H](CO)[C@@H](O)[C@@H]2O)c(=O)n1` [Cytarabine], the “growth inhibition” value amounted to 0.81.

For the molecule `Nc1cccc2c1C(=O)N(C1CCC(=O)NC1=O)C2=O` (configuration not stated) [Pomalidomide], the “growth inhibition” value was 0.443.

Turning to `CN(C)c1nc(N(C)C)nc(N(C)C)n1` [Altretamine (Hexalen)], the “growth inhibition” value worked out at 0.332.

`Cc1[nH]c(/C=C2\C(=O)Nc3ccc(S(=O)(=O)N(C)c4cccc(Cl)c4)cc32)c(C)c1C(=O)N1CCN(C)CC1`: the “growth inhibition” value was determined as 0.523.

For `O=C(O[C@@H]1Cc2c(O)cc(O)cc2O[C@@H]1c1cc(O)c(O)c(O)c1)c1cc(O)c(O)c(O)c1` [(-)-Epigallocatechin gallate], the “growth inhibition” value was found to be 0.474.
